# Measured values reported in PubChem BioAssay AID624417 (National Center for Advancing Translational Sciences (NCATS), 2012).
# About 6,400 (1.6%) of roughly 410,000 compounds were called active. Roughly 20% stayed inconclusive and do not appear here. The entries come from a sample that favours actives as a whole. A number with no mark means an inactive call. The call rests on the fitted dose curve; in most records, active means well fitted inhibition curve with a large enough effect; inconclusive means small, poorly fitted or top-dose-only effect; inactive means no such curve, though single readings can be large or run the other way.
# Biological target: Glucagon-like peptide 1 receptor (Homo sapiens) (UniProt P43220)
# Sequence (P43220 whole entry, looked up): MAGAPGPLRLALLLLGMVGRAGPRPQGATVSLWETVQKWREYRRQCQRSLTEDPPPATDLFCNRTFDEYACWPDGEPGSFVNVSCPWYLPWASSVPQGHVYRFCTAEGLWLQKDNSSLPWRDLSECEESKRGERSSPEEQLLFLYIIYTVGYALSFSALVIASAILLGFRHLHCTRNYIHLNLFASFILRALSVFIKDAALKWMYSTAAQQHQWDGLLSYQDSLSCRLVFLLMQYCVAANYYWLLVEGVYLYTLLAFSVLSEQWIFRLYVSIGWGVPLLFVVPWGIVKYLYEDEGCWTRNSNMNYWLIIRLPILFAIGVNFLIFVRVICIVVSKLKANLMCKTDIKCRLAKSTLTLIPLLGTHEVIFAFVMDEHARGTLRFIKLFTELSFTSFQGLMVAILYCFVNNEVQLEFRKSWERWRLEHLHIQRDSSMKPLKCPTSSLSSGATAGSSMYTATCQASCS
# Test: qHTS of GLP-1 Receptor Inverse Agonists (Inhibition Mode); further: nearly all actives have a fitted effect of over 55% in size
# Details: HEK293 GLP-1R CRE-luciferase, luminescence, 24 h, GLP-1R form is constitutively active; series mostly up to 38.3 µM; activity change, negative = inhibition: at the top concentration
# Method in brief: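 Inverse agonists were sought by their lowering of basal cAMP reporter luciferase output in HEK293 cells stably carrying constitutively active human GLP-1R, after 24 h compound treatment.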
# On the % scale 0 is the no-effect control and ±100 the full control effect; potency means the concentration at half of the fitted maximal effect.
SMILES,"activity change, negative = inhibition [%]",Potency
COc1ccc(S(=O)(=O)NC(=O)C2(C)CCN2C(=O)c2ccccc2CCc2ccccc2)cc1 (centres undefined),-12.1,
Oc1ccc(-c2nnc(Nc3ccccc3)c3ccccc23)cc1,2.85,
CC1(C)C(C=C(Cl)Cl)C1C(=O)N(Cc1ccc(Cl)cc1)C1CCS(=O)(=O)C1 (centres undefined),,8.91 µM (active)
Cc1cccc(NS(=O)(=O)c2ccc(C)c(C(=O)NCc3cccnc3)c2)c1,-16.4,
O=C(NNc1cc(Cl)cc(Cl)c1)c1c(F)cccc1Cl,,10 µM (active)
C[C@@H]1CN([C@H](C)CO)C(=O)c2cc(-c3ccc(F)cc3)cnc2O[C@H]1CN(C)C(=O)c1ccc(F)cc1,-8.66,
CC(=O)c1ccc(S(=O)(=O)Nc2ccc(C(=O)NCC(c3ccccc3)N(C)C)cc2)cc1 (centres undefined),7.27,
CC(C)Cc1ccc(-c2cc3nc(NCc4cccc(Cl)c4)ccn3n2)cc1,,2.82 µM (active)
CC(=O)N1Cc2cc(C(=O)NCc3cccc(F)c3)nc(-c3cccc(C4=CCCCC4)c3)c2[C@H]1CCO,-26.1,
Cc1cc2nc(NC(=O)c3ccc(S(=O)(=O)N4CCOCC4)cc3)sc2cc1C,2.57,
Cc1cc(C)c2sc(NC(=O)c3ccc(S(=O)(=O)N4CCCC4)cc3)nc2c1,9.8,
CCCc1c(-c2ccccc2F)ncn1Cc1ccccc1OC,-29.9,
Nc1nc2ncccn2c1-c1ccccc1,-1.5,
COc1cc(C(C)=O)ccc1OC(=O)CN1C(=O)c2ccccc2C1=O,18.4,
O=C(NCCN1CCOCC1)C1CCN(S(=O)(=O)c2ccccc2)CC1,4.84,
CC1(C)CC(=O)C=C(c2ccccc2CO)C1=O,7.06,
COc1ccccc1NC(=O)[C@H](COCc1ccccc1)NC(=O)OC(C)(C)C,,10 µM (active)
Cn1c(S(=O)(=O)O)nc2ccccc21,10.8,
COc1ccc(C(=O)Nc2onc3c2CCCC3)cc1,,11.2 µM (active)
O=C1NC[C@H](CCCCN2C[C@H](Cc3ccc(O)cc3)N(CC3CCCCC3)C(=O)C2=O)N(CCc2ccccc2)C1=O,17.3,
OCCc1ccc(NCCc2ccco2)cc1,19.7,
Cc1ccc(C(=O)NC(=S)NCCN2CCOCC2)cc1,16,
O=C(CNC(=O)N1CC(=O)Nc2ccccc21)Nc1ccc(Br)cc1F,-10.9,
CCN(CC)CCN(C)C(c1ccnc2ccccc12)c1nnnn1-c1ccc2c(c1)OCCO2 (centres undefined),6.96,
CN(C(=O)CC(NC(=O)c1ccccc1)(c1ccccc1)c1ccccc1)c1ccccc1,,12.6 µM (active)
COCCN(C(=S)Nc1ccccc1OC)C1CCN(C(C)C)CC1,-16.1,
C=C1C(=O)OC2C1CCC(C)=CCCC1(C)OC21 (centres undefined),-8.11,
Cc1ccccc1CN1C(=O)c2ccccc2Sc2ccc(C(=O)NCCCN3CCOCC3)cc21,-26.5,
CC(=O)c1cccc(Nc2ccc3cc(S(=O)(=O)N4CCC(C)CC4)ccc3n2)c1,-17.5,
